Measurements: PubChem BioAssay (EPA / NIEHS)
Where “and” joins values, the source holds several entries; their conditions need not be identical. Equal entries are not always repeated. A structure can be active in one record and inactive in another. Calls of active or inactive are those of the source. Rule for the calls: active = hit-call score of the fitted dose curve at least 0.9, where 1 is the maximum; inactive = score below 0.9.

Each compound was assayed on Interleukin 17A (IL17A), IL17A (gene 3605) (assay: BSK_BT_xIL17A: BioMAP Diversity Plus: BT Assay for Interleukin 17A (IL17A) Biomarker Activity (AID 2284229)). Conditions: primary human B cells with PBMC.
Method: BSK_BT is a cell-based, multiplexed-readout assay that uses B cell and peripheral blood mononuclear cells, a human vascular primary cell co-culture, with measurements taken at 24 hours after chemical dosing in a microplate: 96-well plate.BSK_BT_xIL17A is an assay component measured in the BSK_BT assay. It measures secreted IL-17A related to regulation of gene expression using LumineX xMAP technology.Data from the assay component BSK_BT_xIL17A was analyzed at the endpoint, BSK_BT_xIL17A, in the positive analysis fitting direction relative to DMSO as the negative control and baseline of activity. Using a type of cytokine quantitation reporter, gain or loss-of-signal activity can be used to understand protein changes. To generalize the intended target to other relatable targets, this assay endpoint is annotated to the 'cytokine' intended target family, where the subfamily is 'interleukins'.
The levels of cell surface (or secreted, indicated by the prefix "s") biomarker endpoints were measured by ELISA. Overt cytotoxicity to cells in confluent adherent cultures (all systems other than the BT system) was assessed by measuring total protein levels using sulforhodamine B (SRB) staining in parallel cultures at the time of biomarker measurements, indicated as SRB endpoints. For proliferation assays for adherent cell types, individual cell types are cultured at sub-confluence and relative cell numbers quantified by SRB staining at time points optimized for each system (48 h: 3C and CASM3C systems; 72 h: BT and HDF3CGF systems; 96 h: SAg system). SRB was performed by staining cells with 0.1% SRB after fixation with 10% TCA and reading wells at 560 nm.Viability and proliferation of PBMC (T cells) was quantified by Alamar Blue reduction for the SAg and BT systems. For PBMC viability (referred to as PBMC Cytotoxicity within the assay endpoint names), cells were plated (75,000/well in a 96-well plate) and then chemical samples added for 1 h before addition of activators, SEB and TSST-1 (20 ng/mL final concentration each). Cells were incubated for 90 h. Then, Alamar Blue (20 uL/well) (Invitrogen, Cat DAL1100) was added for 6 h, and the plates were read with a fluorescence microplate reader at 546/580 nm (excitation/emission). For PBMC proliferation, cells were plated and activated as above but incubated for only 16 h prior to addition of Alamar Blue. Plates were read after 6 h.

SMILES	AC50	outcome
O=C(CC(=O)C(F)(F)C(F)(F)C(F)(F)F)c1cccs1	30 µM (active) and 24.5 µM (active)	
O=P(O)(O)CCC(F)(F)C(F)(F)C(F)(F)C(F)(F)C(F)(F)C(F)(F)F		inactive
COCN(COC)c1nc(N(COC)COC)nc(N(COC)COC)n1		inactive
CCCCC(CC)C(=O)OCCOCCOCCOCCOC(=O)C(CC)CCCC (centres undefined)		inactive
Cc1cccc2c1ccc1ccccc12		inactive
CC[N+](CC)(CC)Cc1ccccc1		inactive
CN(Cc1cnc2nc(N)nc(N)c2n1)c1ccc(C(=O)N[C@@H](CCC(=O)O)C(=O)O)cc1		inactive
COC1=CC(=O)C[C@@H](C)[C@]12Oc1c(Cl)c(OC)cc(OC)c1C2=O		inactive
O=C(O)CCC(F)(F)C(F)(F)C(F)(F)C(F)(F)C(F)(F)C(F)(F)F		inactive
CCOC(=O)CN[C@@H](C(=O)N1CC[C@H]1C(=O)NCc1ccc(/C(N)=N/O)cc1)C1CCCCC1		inactive
COc1cccc(O)c1		inactive
CCCCCc1ccc(O)cc1		inactive
NC(=NCCCCCCN=C(N)/N=C(\N)Nc1ccc(Cl)cc1)/N=C(\N)Nc1ccc(Cl)cc1	4.09 µM (active)	
Oc1cc2ccccc2cc1O		inactive
OCC(F)(F)C(F)(F)C(F)(F)C(F)(F)C(F)(F)C(F)(F)C(F)(F)C(F)(F)C(F)(F)C(F)(F)C(F)(F)F	0.0554 µM (active)	inactive
CN(C)c1ccc(C(=C2C=CC(=[N+](C)C)C=C2)c2ccccc2)cc1	0.28 µM (active)	
O=C(NO)c1ccccc1	8.55 µM (active)	
C[C@]12CC[C@@H]3c4ccc(O)cc4CC[C@H]3[C@@H]1C[C@@H](O)[C@@H]2O		inactive
COc1cc(OC)nc(NC(=O)NS(=O)(=O)Nc2ccccc2C(=O)N(C)C)n1		inactive

SMILES	AC50	outcome
O=C(O)CCC(F)(F)C(F)(F)C(F)(F)C(F)(F)C(F)(F)F		inactive
O=C1OC2(c3ccccc31)c1cc(I)c(O)c(I)c1Oc1c2cc(I)c(O)c1I		inactive
CN(CCO)S(=O)(=O)C(F)(F)C(F)(F)C(F)(F)C(F)(F)C(F)(F)C(F)(F)C(F)(F)C(F)(F)F		inactive
Cc1ccc(N=Nc2c(O)ccc3ccccc23)c(C)c1		inactive
C=CC(=O)OCCC(F)(F)C(F)(F)C(F)(F)C(F)(F)C(F)(F)C(F)(F)C(F)(F)C(F)(F)F		inactive
Cc1ccc(C(=O)c2ccccc2)cc1		inactive
O=C(NCc1ncc(C(F)(F)F)cc1Cl)c1c(Cl)cccc1Cl	15.5 µM (active)	
CC1=NN(c2ccccc2)C(=O)C1		inactive
O=S(=O)(O)C(F)(F)C(F)(F)C(F)(F)C(F)(F)C(F)(F)C(F)(F)C(F)(F)C(F)(F)C(F)(F)C(F)(F)F		inactive
O=C1c2ccc(O)c(O)c2C(=O)c2c(O)ccc(O)c21		inactive
C=CC(C)(CCC=C(C)C)OC(C)=O (centres undefined)		inactive
O=P(O)(O)CCC(F)(F)C(F)(F)C(F)(F)C(F)(F)C(F)(F)C(F)(F)C(F)(F)C(F)(F)F		inactive
OCCN1CN(CCO)CN(CCO)C1		inactive
C=COC(=O)C(C)(C)CCCCCC		inactive
O=C(O)C(F)(F)OC(F)(F)C(F)(F)OC(F)(F)C(F)(F)OC(F)(F)C(F)(F)C(F)(F)C(F)(F)F	41.8 µM (active) and 51.3 µM (active)	
Clc1ccc(Nc2nnc(Cc3ccncc3)c3ccccc23)cc1		inactive
CCCCCCCCCCCCCCCCCC[N+](C)(C)Cc1ccccc1	0.792 µM (active)	
CC(C)(C)c1ccc(O)c(O)c1	16.5 µM (active)	
C=CC(=C)CC/C=C(\C)CCC=C(C)C		inactive
